{
  "source": "PubChem BioAssay (NCI)",
  "note": "This is part of a sample that, as a whole, favours compounds with a hit. Of some 79,000 tested, about 15% had one in any assay. Values without a mark were called inactive. The source made the active and inactive calls. Rule as the data show it: active = growth inhibition above about 70%; inactive = the rest.",
  "data": [
    {"test": "NCI Yeast Anticancer Drug Screen. Data for the mlh1 rad18 strain (AID 175)", "conditions": "S. cerevisiae mlh1 rad18 strain growth inhibition; at 50.0 µM; stronger effect = higher value", "summary_of_the_method": "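In this whole-cell yeast screen, a strain with altered DNA damage repair is challenged with compound, and its growth is measured against matched vehicle-treated controls.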", "values": [
      {"compound": "ON1c2ccccc2-c2ccccc2C1(c1ccccc1)c1ccccc1", "growth inhibition": "97.3% (active)"},
      {"compound": "O=C(OCc1ccccc1)c1ccccc1O", "growth inhibition": "57.5%"},
      {"compound": "C=CCCCCCCCCC(=O)OC", "growth inhibition": "-31.4%"},
      {"compound": "CC(=O)c1c(C)cc(C)nc1C", "growth inhibition": "9%"},
      {"compound": "Cc1cccc(CCSCCc2cccc(C)[n+]2[O-])[n+]1[O-]", "growth inhibition": "1.8%"},
      {"compound": "CCCNc1nc(N)[nH]c(=O)c1NC=O", "growth inhibition": "-0.85%"},
      {"compound": "C(=C\\c1cc(-c2cc(/C=C/c3ccccc3)[nH]n2)n[nH]1)/c1ccccc1", "growth inhibition": "44.4%"},
      {"compound": "C=CCCCCCCCCC(=O)Nc1cc2c3c(c1)CCCN3CCC2", "growth inhibition": "20.9%"},
      {"compound": "O=C1C=Cc2ccccc2/C1=C/c1nc(-c2ccc(Cl)cc2)oc1O", "growth inhibition": "-13.3%"},
      {"compound": "COn1c(-c2ccccc2)nc2c1C(=O)N(C)CN2C", "growth inhibition": "5.4%"},
      {"compound": "CCCCCCCC[N+](C)([O-])CCCCCC[N+](C)([O-])CCCCCCCC", "note": "(stereo not given)", "growth inhibition": "76.2% (active)"},
      {"compound": "O=C(NI1OC(=O)c2ccccc21)c1ccc(Cl)cc1", "growth inhibition": "-5.6%"},
      {"compound": "COc1ccc(N=Cc2ccc([N+](=O)[O-])cc2)cc1", "growth inhibition": "36.1%"},
      {"compound": "Cc1c(Cl)cccc1NC(=O)OC/C=C/c1ccccc1", "growth inhibition": "-10.9%"},
      {"compound": "COc1ccc(/C=C2\\CCN=C2c2ccccc2)cc1OC", "growth inhibition": "2.65%"},
      {"compound": "Cc1[nH]c2ccccc2c1-c1cc(-c2cc(-c3c(C)[nH]c4ccccc34)nc(N)n2)nc(N)n1", "growth inhibition": "-1.95%"},
      {"compound": "CN(C)C=N[C@@H](C(=O)O)c1ccccc1", "growth inhibition": "9.8%"},
      {"compound": "CCCCN=C(C)CC(=O)CC(=O)c1ccccc1", "growth inhibition": "33.9%"},
      {"compound": "COc1ccc2c(c1OC)C(=O)OC2(O)C1=NCCc2cc3c(cc21)OCO3", "note": "(stereo not given)", "growth inhibition": "13.2%"},
      {"compound": "Cc1ccc(NC(=O)CCSC(=O)Nc2ccc(C)cc2)cc1", "growth inhibition": "7.9%"},
      {"compound": "Clc1ccc(-c2ccncc2)cc1", "growth inhibition": "5.7%"},
      {"compound": "COc1ccc(/C=C2\\N=C(c3ccc(N)cc3)OC2=O)cc1OC", "growth inhibition": "19.9%"},
      {"compound": "COc1ccc(/C=N/NC(=O)O)cc1", "growth inhibition": "-18.4%"},
      {"compound": "Oc1cccc2nc3cc(CN4CCOCC4)c(CN4CCOCC4)cc3nc12", "growth inhibition": "-4%"},
      {"compound": "CCC(=O)NCCc1ccccc1", "growth inhibition": "-10.4%"},
      {"compound": "N=C(CNC(=O)OCc1ccccc1)N1CCCC1C(=O)O", "note": "(stereo not given)", "growth inhibition": "-6.95%"},
      {"compound": "Clc1ccc(SCSc2ccc(Cl)cc2)cc1", "growth inhibition": "-0.85%"},
      {"compound": "COc1ccc(C(=O)Nc2ccccc2C#N)cc1", "growth inhibition": "-3.8%"},
      {"compound": "O=C(NN1C(=O)C(Cl)C1c1ccccc1Cl)c1ccccc1O", "note": "(stereo not given)", "growth inhibition": "-36%"},
      {"compound": "Cc1ccc(C)c(N2C(=O)C(=O)C(c3nc4ccccc4o3)/C(=N/N)C2=O)c1", "note": "(stereo not given)", "growth inhibition": "-17.8%"},
      {"compound": "C#Cc1cccc(N=Cc2cc(Cl)cc(C)c2O)c1", "growth inhibition": "33.7%"},
      {"compound": "CC1=CCC(=O)[C@]2(C)C(CC(=O)O)[C@]3(C)C4=C(C)C(c5ccoc5)C[C@@H]4O[C@@H]3[C@H](O)[C@@H]12", "note": "(stereo not given in full)", "growth inhibition": "-67.8%"},
      {"compound": "Cc1[nH]c2c(O)ccc(O)c2c1C", "growth inhibition": "4.9%"},
      {"compound": "CCOC(=O)/C(=C\\c1c(C)[nH]c2ccccc12)P(=O)(OCC)OCC", "growth inhibition": "11.5%"},
      {"compound": "COC(=O)C1(Br)c2ccccc2-c2ccccc21", "growth inhibition": "-9.3%"},
      {"compound": "Cc1ccc(S(=O)(=O)OC(c2ccccc2)c2ccccc2)cc1", "growth inhibition": "-28.8%"},
      {"compound": "O=C1OC(c2ccccc2)=N/C1=C/c1c(-c2ccccc2)c(-c2ccccc2)c2n1CCC2", "growth inhibition": "18.6%"},
      {"compound": "O=NN(C(=O)NCCCl)c1[nH]c(=O)ncc1Br", "growth inhibition": "-6.7%"},
      {"compound": "O=C(OCc1ccccc1CN1CCCC1)c1ccc([N+](=O)[O-])cc1Cl", "growth inhibition": "-54.8%"},
      {"compound": "CCO/C=C1/N=C(Cc2ccccc2)OC1=O", "growth inhibition": "13%"}
    ]}
  ]
}
